What all share (test): DAPPL (digital affinity profiling via proximity ligation, sequencing); 10 mM Tris-HCl pH 7.5, 50 mM NaCl, 1 mM DTT, 4% glycerol, room temperature, 30 min; GST-TFs on glutathione beads, 16-mer random dsDNA library, 0.1% formaldehyde crosslink after washing; high values mean tight binding
Common to all, as to conditions: protein: recombinant; tags: N-terminal GST; dsDNA, one strand shown

The target of assay [1] is T1, ELK1 (Homo sapiens, UniProt P19419 1-428).
T1 sequence: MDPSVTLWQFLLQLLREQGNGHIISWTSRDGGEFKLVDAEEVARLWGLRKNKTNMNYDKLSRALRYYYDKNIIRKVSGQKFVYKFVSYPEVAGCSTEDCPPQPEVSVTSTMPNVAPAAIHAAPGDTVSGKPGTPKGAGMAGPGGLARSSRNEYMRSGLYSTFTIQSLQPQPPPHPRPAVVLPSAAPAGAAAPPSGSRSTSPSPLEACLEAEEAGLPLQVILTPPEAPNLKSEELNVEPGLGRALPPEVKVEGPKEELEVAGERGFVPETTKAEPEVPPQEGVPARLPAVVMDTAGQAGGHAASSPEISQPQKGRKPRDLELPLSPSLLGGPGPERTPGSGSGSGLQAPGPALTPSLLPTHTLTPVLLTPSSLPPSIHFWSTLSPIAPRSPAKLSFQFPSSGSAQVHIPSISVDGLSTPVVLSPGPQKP
Summed up:
(§1)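 Beads coated with glutathione captured GST-fused human transcription factors that had been expressed in yeast, and the factors were then given DNA barcodes and pooled with a tag-only sample. The pools were incubated with 200 nmole of a random double-stranded 16-mer DNA library in Tris/NaCl/DTT/glycerol buffer for 30 min at room temperature, washed, crosslinked with 0.1% formaldehyde and proximity-ligated with BsaI/T4 ligase at 37 °C for 1 h. PCR amplification and Illumina NextSeq500 sequencing came last. Binding signal is each hexamer's read frequency for a factor divided by its frequency for the tag-only sample.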

In assay [2] the target is T2, GABPA (Homo sapiens, UniProt Q06546 1-454).
T2 sequence: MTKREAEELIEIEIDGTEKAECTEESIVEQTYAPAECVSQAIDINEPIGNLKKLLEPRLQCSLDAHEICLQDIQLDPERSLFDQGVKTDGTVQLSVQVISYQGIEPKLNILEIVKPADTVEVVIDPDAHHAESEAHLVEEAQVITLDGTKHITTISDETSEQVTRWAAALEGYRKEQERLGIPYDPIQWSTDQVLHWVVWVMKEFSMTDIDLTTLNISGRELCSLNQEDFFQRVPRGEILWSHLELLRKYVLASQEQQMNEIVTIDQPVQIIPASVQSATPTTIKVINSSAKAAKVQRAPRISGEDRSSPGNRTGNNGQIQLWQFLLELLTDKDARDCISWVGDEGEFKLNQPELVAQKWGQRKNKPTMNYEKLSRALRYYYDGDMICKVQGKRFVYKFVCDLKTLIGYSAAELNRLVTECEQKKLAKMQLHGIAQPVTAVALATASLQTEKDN
The procedure, abridged:
as §1

Assay [3] concerns the target T3, ERG (Homo sapiens, UniProt P11308 1-479).
T3 sequence: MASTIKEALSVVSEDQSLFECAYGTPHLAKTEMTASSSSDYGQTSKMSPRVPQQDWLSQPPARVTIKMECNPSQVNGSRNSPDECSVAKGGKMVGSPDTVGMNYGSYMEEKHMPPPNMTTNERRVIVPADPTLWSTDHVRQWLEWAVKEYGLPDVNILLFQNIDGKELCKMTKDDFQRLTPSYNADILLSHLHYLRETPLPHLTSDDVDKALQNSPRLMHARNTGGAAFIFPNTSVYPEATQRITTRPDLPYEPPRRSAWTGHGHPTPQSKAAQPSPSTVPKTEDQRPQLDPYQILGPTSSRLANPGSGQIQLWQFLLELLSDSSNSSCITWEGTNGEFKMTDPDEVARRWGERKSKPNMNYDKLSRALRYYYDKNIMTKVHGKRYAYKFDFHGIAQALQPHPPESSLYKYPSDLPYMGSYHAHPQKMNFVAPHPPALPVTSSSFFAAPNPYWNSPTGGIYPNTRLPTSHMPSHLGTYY
The procedure, abridged:
as §1

Assay [4] deals with ELF1 (Homo sapiens, UniProt P32519 1-619). Summed up: as §1
Sequence of ELF1 (P32519 whole entry): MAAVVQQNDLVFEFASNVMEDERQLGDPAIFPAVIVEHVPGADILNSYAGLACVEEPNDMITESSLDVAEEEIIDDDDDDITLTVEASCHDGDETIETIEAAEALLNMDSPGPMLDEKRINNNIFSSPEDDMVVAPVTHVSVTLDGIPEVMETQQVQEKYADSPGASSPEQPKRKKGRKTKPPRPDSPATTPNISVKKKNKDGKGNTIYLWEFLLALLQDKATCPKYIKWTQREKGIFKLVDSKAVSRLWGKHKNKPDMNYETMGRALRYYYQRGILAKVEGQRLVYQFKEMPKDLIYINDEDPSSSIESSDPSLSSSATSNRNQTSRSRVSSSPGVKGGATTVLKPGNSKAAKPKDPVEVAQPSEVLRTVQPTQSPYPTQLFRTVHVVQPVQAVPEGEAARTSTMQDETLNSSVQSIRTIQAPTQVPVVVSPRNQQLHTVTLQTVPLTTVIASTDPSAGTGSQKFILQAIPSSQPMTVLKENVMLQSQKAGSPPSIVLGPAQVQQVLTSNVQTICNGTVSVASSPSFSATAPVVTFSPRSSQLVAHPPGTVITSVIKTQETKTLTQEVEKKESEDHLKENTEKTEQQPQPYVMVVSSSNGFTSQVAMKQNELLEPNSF
For assay [5], the target named is T4, EHF (Homo sapiens, UniProt Q9NZC4 1-300).
T4 sequence: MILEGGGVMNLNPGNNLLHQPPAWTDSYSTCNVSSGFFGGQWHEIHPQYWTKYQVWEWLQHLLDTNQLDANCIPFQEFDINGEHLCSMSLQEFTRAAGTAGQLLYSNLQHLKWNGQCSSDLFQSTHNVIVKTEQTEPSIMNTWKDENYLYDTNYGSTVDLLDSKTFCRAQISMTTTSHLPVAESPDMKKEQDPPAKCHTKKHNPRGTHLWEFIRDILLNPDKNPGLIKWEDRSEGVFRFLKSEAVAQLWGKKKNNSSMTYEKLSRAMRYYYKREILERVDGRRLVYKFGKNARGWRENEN
The procedure, abridged:
as §1

For assay [6], the target named is SPI1 (Homo sapiens, UniProt P17947 1-270). Summed up: as §1
For assay [7], the target named is SPIB (Homo sapiens, UniProt Q01892 1-262). The procedure, abridged: as §1
Sequence of SPIB (Q01892 whole entry): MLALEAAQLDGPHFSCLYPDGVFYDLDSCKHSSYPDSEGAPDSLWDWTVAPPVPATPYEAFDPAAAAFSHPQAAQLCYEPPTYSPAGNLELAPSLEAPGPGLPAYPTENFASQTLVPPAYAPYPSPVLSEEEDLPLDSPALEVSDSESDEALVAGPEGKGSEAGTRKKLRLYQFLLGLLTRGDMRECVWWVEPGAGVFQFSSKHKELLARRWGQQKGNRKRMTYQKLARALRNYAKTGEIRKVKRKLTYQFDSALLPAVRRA
Assay [8] has as its target T5, FEV (Homo sapiens, UniProt Q99581 1-238).
T5 sequence: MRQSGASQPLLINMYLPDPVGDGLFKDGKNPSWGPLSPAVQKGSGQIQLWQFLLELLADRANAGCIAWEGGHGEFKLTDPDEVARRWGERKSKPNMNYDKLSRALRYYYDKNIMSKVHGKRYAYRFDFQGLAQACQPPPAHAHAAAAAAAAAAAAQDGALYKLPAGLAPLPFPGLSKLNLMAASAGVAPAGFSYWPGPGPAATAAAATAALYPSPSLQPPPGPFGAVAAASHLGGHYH
The procedure, abridged:
as §1

Assay [9] addresses ETV5 (Homo sapiens, UniProt P41161 1-510). Summed up:
as §1

The target of assay [10] is ELF4 (Homo sapiens, UniProt Q99607 1-663). Summed up:
as §1

For assay [11], the target named is T6, ETV2 (Homo sapiens, UniProt O00321 1-342).
T6 sequence: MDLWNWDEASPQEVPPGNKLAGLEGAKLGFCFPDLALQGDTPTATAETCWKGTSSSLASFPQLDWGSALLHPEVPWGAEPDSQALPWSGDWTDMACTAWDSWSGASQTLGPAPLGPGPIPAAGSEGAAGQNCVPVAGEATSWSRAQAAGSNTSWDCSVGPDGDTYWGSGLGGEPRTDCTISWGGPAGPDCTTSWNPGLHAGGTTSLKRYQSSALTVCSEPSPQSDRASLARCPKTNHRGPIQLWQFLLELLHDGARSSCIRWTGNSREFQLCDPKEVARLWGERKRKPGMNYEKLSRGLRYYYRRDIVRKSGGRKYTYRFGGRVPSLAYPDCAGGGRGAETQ
The procedure, abridged: as §1

Assay [12] concerns the target ETV1 (Homo sapiens, UniProt P50549 1-477). The procedure, abridged:
as §1

Assay [13] deals with T7, ERF (Homo sapiens, UniProt P50548 1-548).
T7 sequence: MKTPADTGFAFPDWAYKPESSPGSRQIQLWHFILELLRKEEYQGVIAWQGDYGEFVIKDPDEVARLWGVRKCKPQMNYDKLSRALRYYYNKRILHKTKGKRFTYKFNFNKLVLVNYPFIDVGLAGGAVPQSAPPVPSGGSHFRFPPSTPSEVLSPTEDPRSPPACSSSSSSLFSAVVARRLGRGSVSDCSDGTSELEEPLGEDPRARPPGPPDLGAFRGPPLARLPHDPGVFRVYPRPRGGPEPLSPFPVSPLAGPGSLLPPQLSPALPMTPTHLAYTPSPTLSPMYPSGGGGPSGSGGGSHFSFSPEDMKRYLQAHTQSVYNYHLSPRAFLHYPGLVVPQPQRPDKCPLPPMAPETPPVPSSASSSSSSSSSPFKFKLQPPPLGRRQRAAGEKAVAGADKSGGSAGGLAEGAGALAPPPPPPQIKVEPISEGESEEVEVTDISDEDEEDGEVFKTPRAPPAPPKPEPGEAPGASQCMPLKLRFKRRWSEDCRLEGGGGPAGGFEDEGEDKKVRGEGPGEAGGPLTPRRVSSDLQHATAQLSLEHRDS
The procedure, abridged: as §1

Assay [14] concerns the target T8, ETV3L (Homo sapiens, UniProt Q6ZN32 1-361).
T8 sequence: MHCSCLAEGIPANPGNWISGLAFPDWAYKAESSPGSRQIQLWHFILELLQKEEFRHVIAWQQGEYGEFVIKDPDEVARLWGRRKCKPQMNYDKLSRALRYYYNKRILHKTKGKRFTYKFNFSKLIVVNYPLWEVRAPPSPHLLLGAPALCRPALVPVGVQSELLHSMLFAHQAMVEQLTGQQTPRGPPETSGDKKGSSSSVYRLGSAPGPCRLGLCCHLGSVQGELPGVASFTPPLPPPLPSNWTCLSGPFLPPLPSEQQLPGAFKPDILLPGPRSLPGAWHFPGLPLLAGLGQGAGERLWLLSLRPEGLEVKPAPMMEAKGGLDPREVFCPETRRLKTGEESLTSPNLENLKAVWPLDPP
The procedure, abridged: as §1

Assay [15] deals with T9, ETS2 (Homo sapiens, UniProt P15036 1-469).
T9 sequence: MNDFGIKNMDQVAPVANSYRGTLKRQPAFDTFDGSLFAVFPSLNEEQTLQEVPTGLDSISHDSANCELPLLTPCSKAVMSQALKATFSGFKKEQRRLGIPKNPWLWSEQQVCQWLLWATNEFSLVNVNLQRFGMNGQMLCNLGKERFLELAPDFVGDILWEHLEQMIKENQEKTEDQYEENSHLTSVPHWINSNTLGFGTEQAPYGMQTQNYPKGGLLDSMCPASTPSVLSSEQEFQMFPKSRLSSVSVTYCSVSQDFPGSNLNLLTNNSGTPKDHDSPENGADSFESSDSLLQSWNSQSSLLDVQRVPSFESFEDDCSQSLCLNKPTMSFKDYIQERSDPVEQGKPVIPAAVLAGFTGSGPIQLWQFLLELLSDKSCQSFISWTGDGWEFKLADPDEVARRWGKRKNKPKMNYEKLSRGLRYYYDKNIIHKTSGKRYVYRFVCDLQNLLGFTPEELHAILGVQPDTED
The procedure, abridged:
as §1

For assay [16], the target named is T10, SPDEF (Homo sapiens, UniProt O95238 1-335).
T10 sequence: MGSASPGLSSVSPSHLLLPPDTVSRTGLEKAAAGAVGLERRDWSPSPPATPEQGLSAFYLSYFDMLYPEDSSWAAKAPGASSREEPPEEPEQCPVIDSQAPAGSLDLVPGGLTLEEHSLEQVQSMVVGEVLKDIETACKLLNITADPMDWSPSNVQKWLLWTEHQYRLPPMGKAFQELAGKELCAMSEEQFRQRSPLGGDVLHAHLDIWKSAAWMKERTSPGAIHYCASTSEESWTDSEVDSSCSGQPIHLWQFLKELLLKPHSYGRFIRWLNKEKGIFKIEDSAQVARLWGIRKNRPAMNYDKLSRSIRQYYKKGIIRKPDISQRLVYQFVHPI
Summed up:
as §1

For assay [17], the target named is T11, ETV7 (Homo sapiens, UniProt Q9Y603 1-341).
T11 sequence: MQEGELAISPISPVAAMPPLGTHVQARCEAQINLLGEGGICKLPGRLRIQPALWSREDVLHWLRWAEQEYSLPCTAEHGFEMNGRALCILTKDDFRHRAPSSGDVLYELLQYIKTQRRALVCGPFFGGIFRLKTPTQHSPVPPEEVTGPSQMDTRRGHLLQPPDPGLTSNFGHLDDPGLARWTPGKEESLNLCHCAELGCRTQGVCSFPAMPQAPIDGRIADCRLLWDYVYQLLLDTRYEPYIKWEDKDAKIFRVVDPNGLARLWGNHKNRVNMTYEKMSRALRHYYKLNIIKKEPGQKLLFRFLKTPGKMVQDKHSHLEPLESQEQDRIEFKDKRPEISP
Summed up:
as §1

In assay [18] the target is T12, ETV3 (Homo sapiens, UniProt P41162-2 1-143).
T12 sequence: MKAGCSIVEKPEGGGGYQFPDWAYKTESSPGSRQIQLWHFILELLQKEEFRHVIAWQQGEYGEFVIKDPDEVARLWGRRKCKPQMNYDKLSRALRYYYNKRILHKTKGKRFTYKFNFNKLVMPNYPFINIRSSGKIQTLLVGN
The procedure, abridged: as §1

Assay [19] addresses ETV6 (Homo sapiens, UniProt P41212 1-452). Summed up: as §1

Sequence of ETV1 (P50549 whole entry): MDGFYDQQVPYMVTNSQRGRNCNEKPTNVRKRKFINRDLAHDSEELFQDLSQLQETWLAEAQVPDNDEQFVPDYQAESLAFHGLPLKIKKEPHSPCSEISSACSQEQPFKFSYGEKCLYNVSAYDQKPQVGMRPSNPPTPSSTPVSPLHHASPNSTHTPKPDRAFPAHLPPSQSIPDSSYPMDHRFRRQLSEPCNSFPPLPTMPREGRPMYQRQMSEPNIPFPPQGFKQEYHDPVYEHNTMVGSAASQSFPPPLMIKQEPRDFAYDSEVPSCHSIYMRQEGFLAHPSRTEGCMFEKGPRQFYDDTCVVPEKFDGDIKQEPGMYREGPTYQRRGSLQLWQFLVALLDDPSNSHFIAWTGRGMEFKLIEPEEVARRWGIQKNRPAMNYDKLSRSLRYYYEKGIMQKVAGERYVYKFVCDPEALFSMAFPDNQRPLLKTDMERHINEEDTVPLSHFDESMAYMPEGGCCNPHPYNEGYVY
Sequence of ETV5 (P41161 whole entry): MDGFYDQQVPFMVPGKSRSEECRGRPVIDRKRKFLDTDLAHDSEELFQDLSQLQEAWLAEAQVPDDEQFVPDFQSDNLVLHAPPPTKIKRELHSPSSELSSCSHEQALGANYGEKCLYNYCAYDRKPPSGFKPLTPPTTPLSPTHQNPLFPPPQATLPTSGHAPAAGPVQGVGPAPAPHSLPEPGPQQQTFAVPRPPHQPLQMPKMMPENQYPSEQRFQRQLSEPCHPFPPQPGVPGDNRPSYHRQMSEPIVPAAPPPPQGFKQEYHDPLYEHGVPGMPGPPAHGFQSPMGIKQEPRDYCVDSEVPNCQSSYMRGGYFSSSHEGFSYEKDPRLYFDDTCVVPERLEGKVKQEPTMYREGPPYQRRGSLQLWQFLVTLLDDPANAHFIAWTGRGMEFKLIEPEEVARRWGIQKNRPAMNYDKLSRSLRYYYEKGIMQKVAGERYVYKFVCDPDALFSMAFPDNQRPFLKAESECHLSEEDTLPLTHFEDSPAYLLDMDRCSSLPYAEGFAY
Sequence of ETV6 (P41212 whole entry): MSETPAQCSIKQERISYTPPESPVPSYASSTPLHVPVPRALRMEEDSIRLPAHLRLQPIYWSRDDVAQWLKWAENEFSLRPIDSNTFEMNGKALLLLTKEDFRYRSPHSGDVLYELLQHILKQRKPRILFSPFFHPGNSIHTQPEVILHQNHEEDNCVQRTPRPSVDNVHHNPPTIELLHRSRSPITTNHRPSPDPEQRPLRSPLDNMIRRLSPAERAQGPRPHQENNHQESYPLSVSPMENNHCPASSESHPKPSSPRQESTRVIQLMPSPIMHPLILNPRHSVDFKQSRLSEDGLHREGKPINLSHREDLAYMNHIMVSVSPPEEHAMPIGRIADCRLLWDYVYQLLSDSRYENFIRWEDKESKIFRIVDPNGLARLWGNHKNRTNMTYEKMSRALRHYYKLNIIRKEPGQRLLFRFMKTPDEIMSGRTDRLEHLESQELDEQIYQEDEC
Sequence of ELF4 (Q99607 whole entry): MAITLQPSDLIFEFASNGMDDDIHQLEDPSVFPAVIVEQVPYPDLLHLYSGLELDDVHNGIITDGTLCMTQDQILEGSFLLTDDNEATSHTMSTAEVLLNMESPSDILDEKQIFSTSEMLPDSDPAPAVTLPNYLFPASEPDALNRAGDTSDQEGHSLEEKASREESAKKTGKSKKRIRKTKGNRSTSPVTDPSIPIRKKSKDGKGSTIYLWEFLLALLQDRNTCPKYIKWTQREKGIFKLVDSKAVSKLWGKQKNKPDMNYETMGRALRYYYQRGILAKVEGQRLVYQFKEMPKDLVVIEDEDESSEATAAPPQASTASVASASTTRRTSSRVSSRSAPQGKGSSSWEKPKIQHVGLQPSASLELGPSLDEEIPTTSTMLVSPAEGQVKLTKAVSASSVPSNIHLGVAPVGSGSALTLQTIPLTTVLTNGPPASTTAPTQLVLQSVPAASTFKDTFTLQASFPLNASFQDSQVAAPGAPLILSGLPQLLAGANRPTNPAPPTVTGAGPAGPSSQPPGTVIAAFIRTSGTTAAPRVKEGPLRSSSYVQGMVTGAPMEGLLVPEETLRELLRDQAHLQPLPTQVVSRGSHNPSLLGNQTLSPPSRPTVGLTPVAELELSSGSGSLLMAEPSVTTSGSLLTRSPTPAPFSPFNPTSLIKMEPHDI

For CCCGTC, the binding signal in assay [1] was 1.1 fold enrichment (6-mer frequency, TF over GST control); in assay [2], 1.01 fold enrichment (6-mer frequency, TF over GST control); in [3] it was 1.1 fold enrichment (6-mer frequency, TF over GST control); in assay [4] it was 1.13 fold enrichment (6-mer frequency, TF over GST control); in assay [5] it was 1.09 fold enrichment (6-mer frequency, TF over GST control); in assay [6], 1.11 fold enrichment (6-mer frequency, TF over GST control). The binding signal in assay [7] is 1.05 fold enrichment (6-mer frequency, TF over GST control); in assay [8], 1.09 fold enrichment (6-mer frequency, TF over GST control); in [9], 1.08 fold enrichment (6-mer frequency, TF over GST control); in assay [10] it was 1.07 fold enrichment (6-mer frequency, TF over GST control); in assay [11] it was 1.32 fold enrichment (6-mer frequency, TF over GST control); in assay [12] it was 1.1 fold enrichment (6-mer frequency, TF over GST control). Moreover, the binding signal in assay [13] was 1.14 fold enrichment (6-mer frequency, TF over GST control); in [14], 1 fold enrichment (6-mer frequency, TF over GST control); in [15], 1.04 fold enrichment (6-mer frequency, TF over GST control); in assay [16], 1.12 fold enrichment (6-mer frequency, TF over GST control); in assay [17] it was 1.16 fold enrichment (6-mer frequency, TF over GST control); in [18], 1.03 fold enrichment (6-mer frequency, TF over GST control). In addition, in assay [19], the binding signal is 1.07 fold enrichment (6-mer frequency, TF over GST control).

(Values after article PMC7862700, “An all-to-all approach to the identification of sequence-specific readers for epigenetic DNA modifications on cytosine”.)
